Experimental data from PubChem BioAssay AID1159580 (chemical genetic matrix, 2015).
Screen size: about 5,500 compounds; about 2,000 (36%) were called active. Another 18% or so got no clear call; they are omitted. Cut-off read from the data, not from the text of the source: active = normalized growth mostly below about 0.91 (no sharp cut-off); inconclusive = no clear call, values can overlap the other calls; inactive = mostly above about 0.92. The list shows a part of the results.

Assay: chemical genetic growth profiling, strain panel (AID 1159580);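 note: tested at 20 µM; growth read once vehicle control cultures reached saturation at 30 °C; 1 = growth at the plate median or of vehicle wells; lower values mean less growth of the strain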
Conditions: growth OD

Measured: normalized growth

CC(=O)N[C@@H](CC(=O)O)C(=O)O
inactive: S. cerevisiae deletion strains, locus YJR043C, strain POL32, hits give low values 1.01 | S. cerevisiae deletion strains, locus YJR075W, strain HOC1, hits give low values 1.01 | S. cerevisiae deletion strains, locus YKL009W, strain mrt4, hits give low values 1.03 | S. cerevisiae deletion strains, locus YKL068W, hits give low values 1.01 | S. cerevisiae deletion strains, locus YKL085W, strain MDH1 (second series), hits give low values 1.01 | S. cerevisiae deletion strains, locus YKL085W, strain MDH1, hits give low values 1.01 | S. cerevisiae deletion strains, locus YKL160W, strain elf1, hits give low values 0.998 | S. cerevisiae deletion strains, locus YKL190W, strain CNB1, hits give low values 1.01 | S. cerevisiae deletion strains, locus YKR001C, strain vps1, hits give low values 1.01 | S. cerevisiae deletion strains, locus YKR026C, strain gcn3, hits give low values 1.01 | S. cerevisiae deletion strains, locus YKR091W, strain srl3, hits give low values 1 | S. cerevisiae deletion strains, locus YLL001W, strain dnm1, hits give low values 1.01 | S. cerevisiae deletion strains, locus YLL026W, hits give low values 1.01 | S. cerevisiae deletion strains, locus YLL041C, strain sdh2, hits give low values 1.01 | S. cerevisiae deletion strains, locus YLR027C, strain aat2, hits give low values 1.02 | S. cerevisiae deletion strains, locus YLR039C, strain RIC1, hits give low values 0.984 | S. cerevisiae deletion strains, locus YLR058C, strain SHM2, hits give low values 1.01 | S. cerevisiae deletion strains, locus YLR102C, strain apc9, hits give low values 1.01 | S. cerevisiae deletion strains, locus YLR221C, strain rsa3, hits give low values 0.974 | S. cerevisiae deletion strains, locus YLR258W, strain gsy2, hits give low values 0.997 | S. cerevisiae deletion strains, locus YLR262C, strain YPT6 (second series), hits give low values 1 | S. cerevisiae deletion strains, locus YLR262C, strain YPT6, hits give low values 1.01 | S. cerevisiae deletion strains, locus YLR268W, strain sec22, hits give low values 1.02 | S. cerevisiae deletion strains, locus YLR320W, strain mms22, hits give low values 0.992 | S. cerevisiae deletion strains, locus YLR330W, strain CHS5, hits give low values 1.01 | S. cerevisiae deletion strains, locus YLR342W, strain FKS1 (second series), hits give low values 1.01 | S. cerevisiae deletion strains, locus YLR342W, strain FKS1, hits give low values 1.01 | S. cerevisiae deletion strains, locus YLR357W, strain rsc2, hits give low values 1.01 | S. cerevisiae deletion strains, locus YLR370C, strain arc18, hits give low values 1.01 | S. cerevisiae deletion strains, locus YLR371W, strain rom2, hits give low values 1.02 | S. cerevisiae deletion strains, locus YLR384C, strain iki3, hits give low values 0.982 | S. cerevisiae deletion strains, locus YLR418C, strain cdc73, hits give low values 1.02 | S. cerevisiae deletion strains, locus YML016C, strain PPZ1, hits give low values 1.01 | S. cerevisiae deletion strains, locus YML032C, strain rad52, hits give low values 1.01 | S. cerevisiae deletion strains, locus YML120C, strain ndi1, hits give low values 1.01 | S. cerevisiae deletion strains, locus YML124C, strain tub3, hits give low values 1.02 | S. cerevisiae deletion strains, locus YMR058W, strain fet3, hits give low values 1.02 | S. cerevisiae deletion strains, locus YMR078C, strain ctf18, hits give low values 1 | S. cerevisiae deletion strains, locus YMR125W, strain sto1, hits give low values 1.01 | S. cerevisiae deletion strains, locus YMR129W, hits give low values 1 | S. cerevisiae deletion strains, locus YMR205C, strain PFK2, hits give low values 0.993 | S. cerevisiae deletion strains, locus YMR223W, strain ubp8, hits give low values 1.01 | S. cerevisiae deletion strains, locus YMR231W, strain pep5, hits give low values 1 | S. cerevisiae deletion strains, locus YMR263W, strain SAP30, hits give low values 1.01 | S. cerevisiae deletion strains, locus YMR307W, strain GAS1, hits give low values 1.03 | S. cerevisiae deletion strains, locus YNL067W, strain RPL9B, hits give low values 1.02 | S. cerevisiae deletion strains, locus YNL071W, strain lat1, hits give low values 1.01 | S. cerevisiae deletion strains, locus YNL128W, strain TEP1, hits give low values 1.02 | S. cerevisiae deletion strains, locus YNL153C, strain GIM3, hits give low values 1 | S. cerevisiae deletion strains, locus YNL209W, strain ssb2, hits give low values 1.01 | S. cerevisiae deletion strains, locus YNL233W, strain BNI4, hits give low values 1 | S. cerevisiae deletion strains, locus YNL248C, strain rpa49, hits give low values 0.91 | S. cerevisiae deletion strains, locus YNL250W, strain rad50, hits give low values 1.01 | S. cerevisiae deletion strains, locus YNL271C, strain bni1, hits give low values 1.02 | S. cerevisiae deletion strains, locus YNL298W, strain CLA4, hits give low values 1.01 | S. cerevisiae deletion strains, locus YNL307C, strain MCK1, hits give low values 1.02 | S. cerevisiae deletion strains, locus YNL322C, strain KRE1 (second series), hits give low values 0.994 | S. cerevisiae deletion strains, locus YNL322C, strain KRE1, hits give low values 1.01 | S. cerevisiae deletion strains, locus YNR049C, strain mso1, hits give low values 0.996 | S. cerevisiae deletion strains, locus YNR052C, strain pop2, hits give low values 1.01 | S. cerevisiae deletion strains, locus YOL006C, strain TOP1, hits give low values 1.04 | S. cerevisiae deletion strains, locus YOL012C, strain htz1 0.941 | S. cerevisiae deletion strains, locus YOL147C, strain pex11, hits give low values 1.01 | S. cerevisiae deletion strains, locus YOR001W, strain rrp6, hits give low values 0.988 | S. cerevisiae deletion strains, locus YOR061W, strain CKA2, hits give low values 1 | S. cerevisiae deletion strains, locus YOR069W, strain VPS5, hits give low values 1.01 | S. cerevisiae deletion strains, locus YOR070C, strain gyp1, hits give low values 1 | S. cerevisiae deletion strains, locus YOR080W, strain dia2, hits give low values 1 | S. cerevisiae deletion strains, locus YOR083W, strain WHI5, hits give low values 1 | S. cerevisiae deletion strains, locus YOR106W, strain vam3, hits give low values 1.01 | S. cerevisiae deletion strains, locus YOR136W, strain idh2, hits give low values 1.01 | S. cerevisiae deletion strains, locus YOR144C, strain elg1, hits give low values 1.02 | S. cerevisiae deletion strains, locus YOR184W, strain ser1, hits give low values 1.01 | S. cerevisiae deletion strains, locus YOR265W, strain rbl2, hits give low values 1.02 | S. cerevisiae deletion strains, locus YOR270C, strain vph1, hits give low values 1.01 | S. cerevisiae deletion strains, locus YOR290C, strain snf2, hits give low values 0.998 | S. cerevisiae deletion strains, locus YOR316C, strain cot1, hits give low values 1.01 | S. cerevisiae deletion strains, locus YPL051W, strain arl3, hits give low values 1.03 | S. cerevisiae deletion strains, locus YPL055C, strain LGE1, hits give low values 1.02 | S. cerevisiae deletion strains, locus YPL078C, strain atp4, hits give low values 1.02 | S. cerevisiae deletion strains, locus YPL106C, strain sse1, hits give low values 1.01 | S. cerevisiae deletion strains, locus YPL240C, strain hsp82, hits give low values 1.01 | S. cerevisiae deletion strains, locus YPL241C, strain CIN2, hits give low values 1.01 | S. cerevisiae deletion strains, locus YPR119W, strain clb2, hits give low values 1.02 | S. cerevisiae deletion strains, locus YPR141C, strain kar3, hits give low values 1.02 | S. cerevisiae deletion strains, locus YPR163C, strain tif3, hits give low values 1.03 | S. cerevisiae deletion strains, locus YPR167C, strain met16, hits give low values 1.01 | S. cerevisiae deletion strains, strain wtn01, hits give low values 1.01 | S. cerevisiae strains, strain wild type, hits give low values 1.01
